Results on 27 molecules are retold here after PubChem BioAssay (NCATS).

Records with an inconclusive call do not appear. Unmarked numbers belong to inactive results. The source made the active and inactive calls. The call rests on the fitted dose curve; in most records, active means well fitted cell-killing curve with a large enough effect; inconclusive means small, poorly fitted or top-dose-only effect, or effect the other way; inactive means flat fitted curve, though single readings scatter. Where a SMILES comes first, the peptide text is derived from it. The star is where a group is joined. Cbz = O=C(OCc1ccccc1)*; CH2Cl = ClC*

What all share (experiment): Primary qHTS to identify gynecologic anti-cancer compounds using libraries of approved drugs and bioactive compounds (AID 1345084); further: nearly all actives have a fitted effect of over 55% in size
On the technique in general: Quantitative high-throughput screening tests each substance at several concentrations.

Test [1] deals with CASKI. The settings on record: Gynecologic cancer cell panel viability, ATPlite luminescence, 48 h; series mostly up to 57.5 µM. The essentials:
(§1)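 In this quantitative HTS, cell killing is estimated from loss of ATP-dependent luciferase light. Cells see five compound concentrations over a 48 h exposure.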

The subject of test [2] is Es-2. The settings on record: Gynecologic cancer cell panel viability, ATPlite luminescence, 48 h; series mostly up to 57.5 µM. A digest of the protocol: as §1
The test system of test [3] is HeLa. The settings on record: Gynecologic cancer cell panel viability, ATPlite luminescence, 48 h; series mostly up to 57.5 µM. The essentials: as §1
On the technique in general: Cellular ATP, detected with luciferase, serves as a proxy for viable cell number.

The subject of test [4] is Hek293T. The settings on record: Gynecologic cancer cell panel viability, ATPlite luminescence, 48 h, control line for the selectivity index; series mostly up to 57.5 µM. A digest of the protocol: as §1
Test [5] concerns JEG-3. The settings on record: Gynecologic cancer cell panel viability, ATPlite luminescence, 48 h; series mostly up to 57.5 µM. A digest of the protocol:
as §1

In test [6] the test system is CAOV3. Conditions: Gynecologic cancer cell panel viability, ATPlite luminescence, 48 h; series mostly up to 57.5 µM. The essentials: as §1
Potency means the concentration at half of the fitted maximal effect.

In the case of `C=C1C(=O)O[C@@H]2/C=C(\CO)CC/C=C(/C=O)C[C@@H](O)[C@@H]12`, the Potency entry in test [1], in test [3] and in test [5] was “inactive” in each case. Besides, the Potency is 31.6 µM (active) in test [2] and 28.2 µM (active) in test [4].
`CC(C)=C1C[C@@]2(C)C(=CC1=O)CC[C@@H](OC(=O)/C(C)=C/CO)[C@@H]2C`: the Potency entry in test [6], in test [3], in test [4] and in test [5] was “inactive” each time.
Consider `C=C(C)C(=O)OC1CC2(C)OC(=CC2=O)C(=C)CC2OC(=O)C(=C)C12` (stereo unspecified), for which the Potency entry in test [1], in test [3] and in test [5] was “inactive” throughout. Moreover, the Potency was 4.47 µM (active) in test [2] and 6.31 µM (active) in test [4].
On to `COc1cc(C[C@H]2C(=O)OC[C@@H]2Cc2ccc(OC)c(OC)c2)ccc1O`, for which the Potency entry in test [6], in test [3] and in test [5] was “inactive” each time.
Consider `Cc1ccc(NC(=O)C(C)C)cc1C1CCN(Cc2ccc(Oc3ccc(F)c(F)c3)cc2)CC1`, for which the Potency result in test [1], in test [3] and in test [5] was “inactive” in each case.
For the molecule `Fc1ccc2[nH]ccc2c1-c1nc(N2CCOCC2)c2sc(CN3CCN(CC4CC4)CC3)cc2n1`, the Potency result in test [2] and in test [3] was “inactive” each time. In addition, the Potency in test [5] is 20 µM (active).
Turning to `CN1CCN(Cc2ccc(NC(=O)Cc3ccc(Oc4cc(NC(=O)C5CC5)ncn4)cc3)cc2C(F)(F)F)CC1`, the Potency was 7.94 µM (active) in test [2] and 7.08 µM (active) in test [3].
Take `O=C(Nc1ccnc(NC(=O)C2CC2)c1)c1c(Cl)cccc1Cl`: the figures for the Potency in test [2] and in test [3] were 22.4 µM (active) and 17.8 µM (active), respectively.
For `COc1cc(CCc2cc(NC(=O)c3ccc(N4CC(C)NC(C)C4)cc3)n[nH]2)cc(OC)c1` (stereo unspecified), the Potency entry in test [1] and in test [5] was “inactive” in each case.
`CC(C)C[C@H](NC(=O)CNC(=O)OCc1ccccc1)C(=O)N[C@@H](Cc1ccccc1)C(=O)CCl` (Cbz-Gly-Leu-Phe-CH2Cl): the Potency result in test [1] and in test [3] was “inactive” throughout.
For the molecule `C=CC(=O)Nc1ccc(CN2C(=O)N(c3cc(OC)cc(OC)c3)Cc3cnc(Nc4ccc(N5CCN(C)CC5)cc4)nc32)cc1`, the Potency in test [1] is 14.1 µM (active). Moreover, the Potency result in test [2] and in test [4] was “inactive” each time.
Take `Clc1ccc(Nc2nc3ccccc3c3nc(C4CCCCC4)[nH]c23)cc1Cl`: the Potency result in test [1] and in test [5] was “inactive” throughout.
For the molecule `C=CC(=O)Nc1cccc(Nc2nc(Nc3ccc(NC4CN(CCF)C4)cc3OC)ncc2C(F)(F)F)c1`, the Potency in test [1] is 17.8 µM (active). The Potency entry in test [2] and in test [5] was “inactive” in each case.
On to `O=C(NNc1nc2cc(F)ccc2n2cccc12)c1cnccn1`, for which the Potency result in test [1], in test [3] and in test [5] was “inactive” in each case. For the same molecule, the Potency is 7.08 µM (active) in test [2] and 3.55 µM (active) in test [4].
Consider `c1cc(NC2CCNCC2)nc(-c2cnc3ccccn23)c1`, for which the Potency in test [1] is 10 µM (active); in test [2], 17.8 µM (active); in test [3], 8.91 µM (active). Further, in test [5], the Potency result is “inactive”.
For the molecule `C/C(=N\N=C(N)N)c1cc(NC(=O)CCCCCCCCC(=O)Nc2cc(/C(C)=N/N=C(N)N)cc(/C(C)=N/N=C(N)N)c2)cc(/C(C)=N/N=C(N)N)c1`, the Potency entry in test [1], in test [3], in test [4] and in test [5] was “inactive” in each case.
`CCc1cc(C(N)=O)ccc1-n1nc(C(C)C)c2c(-n3cnc(-c4cnn(C)c4)c3)ccnc21`: the Potency result in test [1], in test [2], in test [3] and in test [5] was “inactive” throughout.
As for `C=C1C(=O)OC2/C=C(/C)C3=CC(=O)C(C)(CC(OC(=O)/C(C)=C/COC(C)=O)C12)O3` (stereo unspecified), the Potency in test [2] was 7.08 µM (active). For the same molecule, the Potency entry in test [3] is “inactive”.
As to `C[C@@H](Nc1ncnc2[nH]c(-c3ccc(O)cc3)cc12)c1ccccc1`, the Potency in test [1] is 22.4 µM (active). Further, the Potency entry in test [2], in test [4] and in test [5] was “inactive” each time.
With `Cc1cc(NC(=O)c2cccc(NC(=O)/C=C/CN(C)C)c2)ccc1Nc1nccc(-c2cccnc2)n1`, the Potency result in test [2], in test [3] and in test [5] was “inactive” each time.
For the molecule `C=C[C@@]1(C)C=C2C(=O)C(O)=C3[C@](C)(C(=O)O)CC[C@@H]4C[C@]34[C@]2(O)C(=O)C1`, the Potency was 10 µM (active) in test [2] and 11.2 µM (active) in test [4]. Besides, the Potency entry in test [3] is “inactive”.
Consider `CCCCCCCCn1cc(CN(CC)CC)c2cc(-c3cnc(N)nc3)ccc21`, for which the Potency entry in test [1], in test [3], in test [4] and in test [5] was “inactive” each time.
As for `O=C1C(Cc2ccc(O)cc2)N2C(=O)CCN(C(=O)NCc3ccccc3)C2CN1Cc1cccc2ccccc12` (stereo unspecified), the Potency entry in test [1] and in test [5] was “inactive” each time. Further, the Potency in test [2] was 8.91 µM (active).
With `COC1CC/C=C(\C)C(=O)Nc2cc(O)cc(c2)CC(C)CC(OC)C(O)C(C)/C=C(\C)C1OC(N)=O` (stereo unspecified), the Potency entry in test [2] and in test [3] was “inactive” each time.
As for `C=C(C)[C@@H]1CC=C(COC(=O)NC(=O)c2ncn3c(=O)n(C)nnc23)CC1`, the Potency in test [2] is 20 µM (active); in test [3], 31.6 µM (active); in test [4] it was 25.1 µM (active).
For `CCCCNc1ncc(C(=O)NCc2ccc(-n3ccnc3)cc2)c(NC2CCC(O)CC2)n1` (stereo unspecified), the Potency entry in test [2] and in test [4] was “inactive” in each case.
For the molecule `C=C1C(=O)O[C@@H]2[C@H]1CC(=O)[C@H](C)[C@@](O)(C(=O)/C=C/C)[C@H]2OC(=O)C(C)CC` (stereo partly specified), the Potency in test [1] and in test [4] was 10 µM (active) each time. For the same molecule, the Potency result in test [3] and in test [5] was “inactive” throughout.
